Assay results from PMC5540273 (PLoS ONE, 2017).

What was measured:
Conditions in all cases: concentration: 1 μM, replicates: in singlicate; n = 1
ACVR2B = system: ACVR2B
ACVRL1 = system: ACVRL1
ADCK3 = system: T1, ADCK3
T1 construct: gene CABC1

ADCK4 = system: ADCK4
AKT1 = system: AKT1
AKT2 = system: AKT2
AKT3 = system: AKT3
ALK = system: ALK
AMPK-alpha1 = system: T2, AMPK-alpha1
T2 construct: gene PRKAA1

AMPK-alpha2 = system: T3, AMPK-alpha2
T3 construct: gene PRKAA2

ANKK1 = system: ANKK1
ARK5 = system: T4, ARK5
T4 construct: gene NUAK1

ASK1 = system: T5, ASK1
T5 construct: gene MAP3K5

ASK2 = system: T6, ASK2
T6 construct: gene MAP3K6

AURKA = system: AURKA
AURKB = system: AURKB
AURKC = system: AURKC
AXL = system: AXL
BIKE = system: T7, BIKE
T7 construct: gene BMP2K

BLK = system: BLK
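Also: KINOMEscan kinase panel screen.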

Row | SMILES | %Inh (ACVR2B) [%] | %Inh (ACVRL1) [%] | %Inh (ADCK3) [%] | %Inh (ADCK4) [%] | %Inh (AKT1) [%] | %Inh (AKT2) [%] | %Inh (AKT3) [%] | %Inh (ALK) [%] | %Inh (AMPK-alpha1) [%] | %Inh (AMPK-alpha2) [%] | %Inh (ANKK1) [%] | %Inh (ARK5) [%] | %Inh (ASK1) [%] | %Inh (ASK2) [%] | %Inh (AURKA) [%] | %Inh (AURKB) [%] | %Inh (AURKC) [%] | %Inh (AXL) [%] | %Inh (BIKE) [%] | %Inh (BLK) [%]
1 | COc1ccc(Nc2nccc(NCCNC(=O)Nc3ccccc3F)n2)cc1 [GSK1379901] | 0 | 0 | 15 | 25 | 0 | 0 | 0 | 48 | 0 | 0 | 22 | 23 | 0 | 4 | 12 | 36 | 28 | 0 | 12 | 0
2 | NC(=O)c1nnc2ccccc2c1N | 24 | 0 | 81 | 1 | 7 | 0 | 0 | 24 | 25 | 6 | 34 | 0 | 20 | 40 | 0 | 32 | 40 | 19 | 51 | 0
3 | Cc1cccc(-c2cc(Nc3ccncc3)c3ccccc3n2)n1 [GSK223675] | 0 | 0 | 0 | 11 | 0 | 0 | 0 | 26 | 0 | 8 | 6 | 8 | 11 | 9 | 9 | 0 | 1 | 0 | 9 | 11
4 | O=C1NC(=O)C(N2CCc3ccccc32)=C1c1ccccc1Cl [SB-373598] | 33 | 13 | 17 | 16 | 0 | 19 | 25 | 4 | 17 | 22 | 18 | 10 | 7 | 13 | 0 | 10 | 3 | 0 | 18 | 7
5 | COc1ccc(CNC(=O)NC2CCN(c3ccnc(Nc4cc(OC)c(OC)c(OC)c4)n3)C2)cc1 (stereo not drawn) [GSK1379748] | 0 | 0 | 24 | 76 | 0 | 0 | 0 | 27 | 10 | 0 | 33 | 25 | 0 | 12 | 79 | 84 | 60 | 8 | 25 | 0
6 | COc1cc(Nc2nccc(N3CCC(NC(=O)Nc4cc(C)ccc4C)C3)n2)cc(OC)c1OC (stereo not drawn) [GSK1379762] | 0 | 0 | 30 | 49 | 0 | 0 | 0 | 45 | 0 | 22 | 13 | 50 | 1 | 7 | 92.7 | 94.4 | 81 | 0 | 60 | 10
7 | CCn1c(-c2cccnc2O)nc2cnccc21 [SB-736715] | 0 | 0 | 0 | 88 | 2 | 0 | 0 | 0 | 0 | 0 | 0 | 0 | 0 | 0 | 8 | 0 | 0 | 38 | 0 | 0
8 | Cc1ccc(NC(=O)Nc2cccc(Cl)c2)cc1-c1ccc(C(=O)Nc2ccncc2)cc1 [GSK1398468] | 1 | 0 | 5 | 34 | 0 | 8 | 0 | 20 | 7 | 13 | 17 | 6 | 2 | 0 | 15 | 14 | 44 | 0 | 29 | 0
9 | Cc1cccc(-c2nc(C)cc(Nc3ccncc3)n2)n1 [GSK257997] | 7 | 0 | 18 | 24 | 0 | 3 | 0 | 20 | 3 | 12 | 0 | 0 | 0 | 0 | 21 | 0 | 13 | 7 | 21 | 32
